Source: PubChem BioAssay
Tau ThT inhib – blocks human tau fibril formation measured by thioflavin T. P10636. recombinant tau K18 P301L, heparin-induced fibrillization, ThT fluorescence. Potency, µM (top dose mostly 57.4 µM), for inactives: at the top dose activity, negative = inhibition, most hits filed as inhibitors. actives 2.1% (n = 270,000); also: potency is read from the fitted curve at half-maximal effect; nearly all actives have a fitted effect of over 55% in size
Target sequence (P10636 561-689 P618L limits assumed): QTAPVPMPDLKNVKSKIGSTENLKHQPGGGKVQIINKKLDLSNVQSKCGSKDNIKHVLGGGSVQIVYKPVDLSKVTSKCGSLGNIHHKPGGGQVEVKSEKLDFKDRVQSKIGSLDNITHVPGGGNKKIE
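Tau K18 P301L fragment (15 uM unlabeled plus 0.24 uM Alexa 594-labeled) in 100 mM sodium acetate pH 7 with compound, fibrillization induced by 20 uM heparin for 6 hr at 37 C. Thioflavin T (30 uM) added, fluorescence read after 1 hr (ex 450, em 510 nm).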
Tau FP inhib – inhibitors of human tau fibril formation; Potency, µM (titrated, usually from 57.7 µM), inactives show at the top dose activity, negative = inhibition, usual class: inhibitors; P10636; K18 P301L tau heparin fibrillization, Alexa594 FP, 6 h; actives 0.39% (n = 280,000); also: potency is read from the fitted curve at half-maximal effect; nearly all actives have a fitted effect of over 55% in size
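Steps: dispense K18 P301L tau (15 uM plus 0.24 uM Alexa 594 tracer, final) in pH 7 sodium acetate; add compound; add heparin (20 uM final); incubate 6 hr, 37 C; add ThT (30 uM final); after 1 hr ambient, read FP.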
FBPA coupling cs – inhibits coupling enzyme system, counter-screen for aldolase hits | coupling enzyme system counterscreen, AmpLite Red fluorescence | activity change, negative = inhibition, % at 58.2 µM, hits read low | actives 0.67% (n = 290,000); in the data active = activity change below about -30%
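Compounds tested against the coupling enzymes alone at 57.5 uM final; readout was AmpLite Red fluorescence (525/598 nm) after 20 min at RT.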
Tau fluor counter – counter-screen for tau fibril formation inhibitors; Potency, µM (doses to about 57.7 µM), without a hit: at the highest dose activity change, negative = decrease; tau K18 P301L Alexa594 fluorescence, heparin fibrillization; AID 1463; actives 0.93% (n = 280,000); also: potency is read from the fitted curve at half-maximal effect; nearly all actives have a fitted effect of over 55% in size
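Human tau K18 P301L (15 uM unlabeled, 0.24 uM Alexa 594-labeled) in 100 mM sodium acetate pH 7 with 20 uM heparin, 6 hr at 37 C. ThT 30 uM added, 1 hr ambient; Alexa 594 FP and total fluorescence read at 555/632 nm.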
Numbers without * were called inactive; u = inconclusive; x = not tested or not shown; [ ] = remark or other dose. Sampled rows, rich in hits. Any-hit rate of the full collection: about 2.7%. Unless noted, calls follow the shape of the dose curve; as a rule, active = well fitted curve in the direction sought with a large enough effect; inconclusive = small, poorly fitted or top-dose-only effect, or another doubt; inactive = no such curve, though single readings can be large; an effect the other way counts as inactive or inconclusive. % is scaled to controls: 0 for no effect and ±100 for the full control effect.

SMILES | Tau ThT inhib | Tau FP inhib | FBPA coupling cs | Tau fluor counter
COC(=O)c1cccc(-c2ccc(C(c3c(C)[nH][nH]c3=O)c3c(C)[nH][nH]c3=O)o2)c1 | 7.94µM* | u | -45.5* | -25.5%
CC1(OC(=O)C2CCCC2)C(=O)C=C2C=C(c3ccsc3)N(CCN3CCOCC3)C=C2C1=O (configuration not stated) | u | u | -43.8* | -9.9%[11.6 µM]
Oc1cccc(-c2nc(-c3cccs3)c(-c3cccs3)[nH]2)c1 | 15.8µM* | u | x | 12.6µM*[quencher]
CC/C(=N/Nc1ccccc1Cl)c1cnnc(-c2ccccc2)n1 | u | -0.1% | -0.1 | -0.7%
COc1ccccc1NC(=O)CSc1nnc(NC(=O)Nc2ccc(C)cc2)s1 | 2.9% | 15.8µM* | x | u
CCOc1cc(/C=C2\N=C(SC)SC2=O)cc([N+](=O)[O-])c1OC(C)=O | 3.55µM* | -11.0% | -0.3 | u
Cc1cc(N=NC(=O)c2ccccc2O)c2ccccc2c1O | 14.1µM* | u | -11.4 | u
Cc1cc(C)c(Nc2nn3c(=O)c4cc5c(cc4nc3s2)OCO5)c(C)c1 | 28.2µM* | u | x | -26.6%
COc1ccc(Nc2nnc(-c3ccc(C)c(S(=O)(=O)NCc4nc5ccccc5[nH]4)c3)c3ccccc23)cc1 | 1.0% | 11.0% | x | u
COc1cc(Cl)c(S(=O)(=O)NCCc2c(C)[nH]c3c(C)cccc23)cc1Cl | u | 21.7% | x | 15.8µM*[quencher]
Nc1ccc(C2=Nc3cccc4cccc(c34)N2)cc1 | 0.4% | 7.2% | 1.4 | 2.0%
COc1ccc2nc3ccccc3nc2c1NC(=O)c1ccc(Cl)cc1Cl | 2.3% | -2.2% | -33.3* | -15.2%
O=C(N=Nc1c(O)[nH]c2ccc([N+](=O)[O-])cc12)c1ccccc1[N+](=O)[O-] | u | 5.0% | 1.7 | u
CCOc1ccc(N(c2nc(-c3ccc(OC)c(OC)c3)no2)c2nc(-c3ccc(OC)c(OC)c3)no2)cc1 | -0.9% | 0.4% | x | -1.8%
Cc1noc(C)c1C(=O)N1CCC[C@@]2(CCN(c3cccc(-c4ccccc4)c3)C2)C1 | x | x | -3.5 | x
Cc1cc2c([nH]c3ccccc32)c2c1OC(C)(C)C=C2 | u | 9.7% | -6.8 | 14.1µM*[quencher]
O=C1NC2(CCCCCC2)C(=O)N1Cc1ccccc1Cl | x | x | 3.9 | x
Cc1cc2nn(-c3ccc(F)cc3)nc2cc1NC(=O)c1cccc([N+](=O)[O-])c1C | -2.8% | -1.4% | x | -9.8%
Cc1cc(NC(=O)c2cc3cccc([N+](=O)[O-])c3[nH]2)ccc1F | x | u | -14.1 | 25.1µM*[quencher]
CCOC(=O)N1CC=C2C(C#N)=C(N)C(C#N)(C#N)[C@H](c3ccccc3OCC)[C@H]2C1 | -10.0% | -0.5% | 2.3 | 1.3%
CC(=O)Nc1ccc(NC(=O)CCS(=O)(=O)c2ccc3c(c2)CC(=O)N3C)cc1 | -10.2% | -2.8% | x | -9.7%
CN(C)/C=C/c1c([N+](=O)[O-])c2ccc(O)cc2n1-c1ccccc1 | 12.6µM* | u | -3.8 | 15.8µM*[quencher]
COc1ccc(OC)c(NC(=O)Cn2c(=O)c3cccn3c3ccccc32)c1 | u | 3.16µM* | x | u
CNC(=O)Nc1cccc(-c2cc(-c3c(Cl)cccc3Cl)no2)c1 | -1.5% | 22.4µM* | 1.2 | u
COCCCn1c(=O)c2sccc2n2c(CCCC(=O)Nc3cc(C)cc(C)c3)nnc12 | 10.0% | 0.2% | x | -14.4%
SMILES | Tau ThT inhib | Tau FP inhib | FBPA coupling cs | Tau fluor counter
O=C1c2ccccc2C(=O)N1OCc1ccc(Cl)cc1 | 0.1% | u | 3.3 | -6.5%
CCn1ccc2c(OCC(=O)Nc3ccc(OC)cc3OC)cccc2c1=O | -5.5% | 2.0% | x | 1.8%
O=C1c2ccccc2C(=O)C12OC2c1ccc(Cl)cc1Cl (configuration not stated) | 10µM* | u | -0.3 | u
Cc1cccc(-c2c3c(=O)n(C)c(=O)n(C)c3cn2-c2ccccc2O)c1 | 6.5% | 4.2% | -38.9* | 4.3%
Cc1nc(C/C(=N\Nc2ccccc2)c2ccc(O)cc2O)cs1 | u | -4.8% | 1.9 | 25.1µM*[quencher]
CC(C)c1ccc(OCC(=O)Nc2ccc(S(=O)(=O)Nc3ncccn3)cc2)cc1 | 6.4% | 1.4% | x | -1.2%
Cc1cc(C)c[n+](C2=C([O-])c3ccccc3C(=O)/C2=N\S(=O)(=O)c2cccs2)c1 | 2.0% | 7.1% | -0.3 | -3.4%
Clc1ccc(-c2csc(N/N=C\c3cccnc3)n2)cc1 | u | 0.6% | 2.0 | u
COc1cccc2sc(N3CCN(C(=O)CCS(=O)(=O)c4ccc(F)cc4)CC3)nc12 | u | -2.1% | x | -8.0%
NC(=O)CC(NC(=O)Cc1ccc(Br)cc1)c1ccc(NCCc2ccc(Cl)cc2)c([N+](=O)[O-])c1 (configuration not stated) | u | u | -0.1 | u
NS(=O)(=O)c1ccc2c(c1)C1C=CCC1C(C1CC=CCC1)N2 (configuration not stated) | 35.5µM* | u | -17.4 | 28.2µM*[quencher]
CCc1ccc2c(Cl)c(C(=O)N/N=C/c3c[nH]c4ccccc34)sc2c1 | 10µM* | u | -1.7 | 11.2µM*[quencher]
Cc1ccc(NS(=O)(=O)c2ccc(-c3cc(C)no3)cc2)c(C)c1 | -4.0% | -11.6% | x | -29.8%
Cc1ccc(NC(CNS(=O)(=O)c2ccc(Cl)cc2)c2ccccc2)cc1 (configuration not stated) | 1.0% | 7.1% | 1.5 | 4.47µM*[quencher]
FC(F)(F)c1cccc(NC(=S)NNC(=S)Nc2ccc(Cl)cc2)c1 | x | u | -2.0 | 8.91µM*[quencher]
COc1ccc(C2C(C#N)=C(N)Oc3cc(N)ccc32)cc1 (configuration not stated) | x | x | 4.0 | x
O=S(=O)(NCc1ccccc1)c1ccc2[nH]c3c(c2c1)CCCCC3 | 11.4% | -11.2% | x | u
Cc1ccc(NC(=O)c2c(NC(=O)c3ccccc3Cl)sc3c2CCC3)cc1 | -6.6% | -2.2% | x | -17.8%
O=C(NCc1ccccc1)c1c[nH]c2ccc(S(=O)(=O)Nc3ccc4c(c3)OCCO4)cc2c1=O | -10.0% | u | -1.9 | 10µM*[quencher]
CCOC(=O)c1c(C)oc2c1c(C(c1cccnc1)N1CCN(C)CC1)c(O)c1ccccc12 (configuration not stated) | u | 11.3% | -13.4 | -26.8%
Cc1cc(C)c2c(=O)n(CC(=O)Nc3ccc(Br)c(C)c3)sc2n1 | u | u | 4.7 | u
O=C(c1ccc2c(c1)OCO2)[C@@H]1[C@@H]2C(=O)N(C3CCCCC3)C(=O)[C@@H]2C2c3ccccc3C=CN21 (some centres not stated) | 28.2µM* | u | -35.8* | u
COc1cccc(NC(=O)c2cnn(-c3ccccc3)c2-n2cccc2)c1 | -5.4% | 0.2% | x | -6.5%
COc1ccc(OCCn2cc(/C=N/NC(=O)c3ccncc3)c3ccccc32)cc1 | u | 15.1% | -1.2 | 12.6µM*[quencher]
COc1ccc(C2=CC3=C(Br)C(=O)C(C)(OC(=O)c4ccco4)C(=O)C3=CO2)cc1 (configuration not stated) | 15.8µM* | u | 0.2 | u
CCc1ccc(C(c2ccccc2)c2c[nH]c3ccc(C)cc23)s1 (configuration not stated) | 12.6µM* | u | x | 10µM*[quencher]
O=c1c2cc(N3CCOCC3)ccc2[nH]c(=S)n1CCCN1CCCC1 | -11.7% | 3.4% | 0.1 | -4.0%
CCc1cc(C(=O)N=Nc2c(O)[nH]c3ccc([N+](=O)[O-])cc23)c2ccccc2n1 | 15.8µM* | 20.4% | 2.8 | u
O=S(=O)(Nc1ccc(-n2cccc2)cc1)c1ccc(Cl)c(Cl)c1 | -8.6% | 14.1µM* | -1.2 | u
